High-throughput results from PubChem.
ALR inh = inhibitors of human sulfhydryl oxidase ALR | P55789 | purified ALR, DTT oxidation, H2O2 HRP-luminol luminescence | inhibition, % (no concentration beside the values) | 3.8% of 290,000 active | AID 485317;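 active = mean replicate inhibition above about 79%, with every replicate also reaching it, limit read from the data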
Target sequence (P55789 whole entry, looked up): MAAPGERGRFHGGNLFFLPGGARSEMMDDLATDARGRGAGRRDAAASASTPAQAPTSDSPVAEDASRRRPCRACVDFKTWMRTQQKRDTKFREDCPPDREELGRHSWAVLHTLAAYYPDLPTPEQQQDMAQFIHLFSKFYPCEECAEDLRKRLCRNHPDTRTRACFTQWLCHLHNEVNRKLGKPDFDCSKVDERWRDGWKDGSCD
rCAG binder = molecules binding r(CAG) RNA repeats; inhibition, % at 3 µM; 1.3% of 370,000 active; r(CAG) RNA repeat, TO-PRO-1 dye displacement fluorescence; AID 651821;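 active = inhibition above the plate cutoff, the mean of all test compounds on that plate plus 3 SD, cut at about 35% in these data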;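 also: 0% = DMSO alone and 100% = 100 µM mitoxantrone as full dye displacement; higher means more dye released from RNA so lower well fluorescence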
aDG glyco act = alpha-DG glycosylation activation; Pro5-aDG cells, alpha-DG glycosylation AlphaScreen (IIH6); 0% Pro5, 100% B10-LARGE cell signal; activation, % at 10 µM; 0.22% of 360,000 active;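 active = activation of at least 8% versus controls, or a plate z-score of at least 8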;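 also: Pro5 are CHO cells carrying HIG-tagged alpha-DG that lacks glycosylation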
A3A deaminase = blocks human APOBEC3A ssDNA deamination; P31941; recombinant A3A, FAM/TAMRA ssDNA deamination fluorescence; inhibition, % at 20 µM; 0.41% of 330,000 active;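 active = at least 40% inhibition at 20 µM here, with at most 30% in a related deaminase screen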;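 also: plate controls were A3A with DMSO for no effect and wells lacking A3A enzyme for full effect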
Target sequence (P31941 whole entry, looked up): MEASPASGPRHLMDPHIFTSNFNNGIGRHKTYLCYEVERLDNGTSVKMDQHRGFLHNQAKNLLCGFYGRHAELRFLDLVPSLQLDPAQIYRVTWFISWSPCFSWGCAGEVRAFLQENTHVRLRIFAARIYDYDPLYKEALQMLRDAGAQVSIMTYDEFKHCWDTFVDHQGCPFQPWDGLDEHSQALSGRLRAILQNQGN
PHOSPHO1 block = PHOSPHO1 (human) inhibition; Q8TCT1; recombinant PHOSPHO1, absorbance phosphatase assay; inhibition, % at 13.3 µM; 1.1% of 290,000 active; in the data active = inhibition above about 60%
APOBEC3G inh = inhibitors of human APOBEC3G DNA deaminase. Q9HC16. recombinant A3G, ssDNA deamination FAM/TAMRA fluorescence. inhibition, % at 20 µM. 0.28% of 330,000 active;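 active = inhibition of at least 40% at 20 µM, with no more than 30% in the related APOBEC3A deaminase screen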;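 also: plate controls were DMSO wells with A3G for no effect and wells lacking A3G enzyme for full effect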
* = called active by the depositor; · = no result shown. Hits are enriched below; roughly 5.4% of the tested compounds scored in any of these assays.

SMILES | ALR inh | rCAG binder | aDG glyco act | A3A deaminase | PHOSPHO1 block | APOBEC3G inh
CCOC(=O)[C@]12CCCC=C1N(CCCOC)C(=O)[C@@H]2CC(=O)NCC1CCCCC1 | · | -0.8 | · | · | · | ·
C=CCn1c(-c2cccn(Cc3ccccc3)c2=O)n[nH]c1=S | 35.5 | 4.1 | 0.2 | -1.8 | -66.9 | 27.9
COc1cccc(/C=N\N2CCN(c3ccc(C)cc3)CC2)c1O | · | 1.3 | · | · | · | ·
CN(C)c1ccc(NC(=O)Nc2cccc(Cl)c2)cc1 | 23.4 | 4.3 | -0.2 | -2.6 | 93.4* | -2.2
O=C(O)c1ccc(-n2c(-c3cc(-c4ccco4)[nH]n3)n[nH]c2=S)cc1 | 95.5* | 16.1 | -0.6 | 81.0 | -22.9 | 61.4
O=C(CCN1CCCO1)NC1CCCc2c1cnn2-c1ccccc1F (configuration not stated) | -1.7 | 0.5 | 0.0 | -4.2 | 11.6 | -5.4
COc1cc(/C=C2/C(=O)N(c3cccc(Br)c3)N=C2C)cc(OC)c1O | 92.1* | 17.8 | -0.1 | -2.3 | 15.0 | -4.3
CN(C)c1ccc(NC(=O)c2cccc(N3C(=O)CCC3=O)c2)cc1 | 99.0* | 3.8 | -0.1 | -4.8 | 65.6* | -7.1
Cc1ccc(-c2nc(C)sc2CC(=O)Nc2nnc(C)s2)cc1 | 97.5* | -2.1 | 1.2 | -8.2 | 15.9 | 1.6
COCCCNC(=O)C[C@H]1C[C@@]2(C(=O)OC)C(=C[C@H](C(C)C)O[C@@H]2C2CC2)N(Cc2ccco2)C1=O | · | -2.9 | · | · | · | ·
O=C(c1cccc(Oc2ccc([N+](=O)[O-])cc2)c1)N1CCOCC1 | -0.8 | -5.9 | 0.0 | -1.0 | 62.6* | -4.2
O=C(Cc1cccs1)Nc1nnc(CCc2ccccc2)s1 | · | -3.5 | 3.1 | -2.8 | 55.2 | -6.5
CC1(C)CC(=O)C=C(OC(=O)c2ccc(Cl)cc2)C1 | 97.8* | 0.6 | -0.1 | -2.6 | 10.7 | -6.3
COc1cccc(CNC(=O)Nc2cccs2)c1 | 99.3* | 6.8 | -0.2 | 2.6 | 41.2 | 8.8
CC(C)NC(=O)c1cc2nc(-c3ccco3)cc(C(F)(F)F)n2n1 | 4.1 | -4.8 | 0.2 | 6.0 | 0.9 | 6.2
CCN(CC)c1ccc(NC(=O)C2CCCN(S(=O)(=O)c3cccnc3)C2)c(C)c1 (configuration not stated) | 98.8* | 1.5 | 0.0 | 0.9 | 18.6 | -6.7
Cc1c(NC(C)C)c(=O)n(-c2ccccc2)n1C | 96.9* | 0.7 | -0.1 | 0.2 | · | -2.4
Cc1ccc(-c2nc(Nc3cccc(C)c3)sc2CC(=O)O)cc1 | 98.4* | 14.4 | -0.3 | -1.7 | 43.7 | 6.1
Cc1[nH]n(-c2ccccc2)c(=O)c1N=O | 2.8 | 0.3 | -0.1 | -3.7 | 1.2 | -3.6
O=C1COc2ccc(N3C(=O)C=CC3=O)cc2N1 | 9.3 | · | · | -3.2 | 1.5 | 48.7*
N#C/C(=N\Nc1ccccc1)C(=N)N1CCCCC1 | 99.4* | -2.9 | -0.2 | -3.7 | 5.7 | -5.9
CC1CCCC(C(=O)O)N1C(=O)CCS (configuration not stated) | -33.0 | 5.0 | -0.3 | 1.3 | 62.2* | -1.2
CC(C)c1ccc(NC2CCCN(C(=O)CCCn3cncn3)C2)cc1 (configuration not stated) | 96.2* | -4.2 | 0.0 | -5.4 | 31.3 | -10.2
CSc1ccc(C=Nn2c(-c3cc(C)[nH]n3)n[nH]c2=S)cc1 | · | 9.8 | · | · | · | ·
Oc1ccc(C(=S)N2CCCCC2)cc1 | 9.9 | -0.5 | -0.3 | 8.6 | 38.1 | 4.1
SMILES | ALR inh | rCAG binder | aDG glyco act | A3A deaminase | PHOSPHO1 block | APOBEC3G inh
C[C@@H]1CCN(C2CC2)S(=O)(=O)c2ccc(N3CCC[C@H]3CO)cc2O1 | · | 7.3 | · | · | · | ·
CC(=O)NC(c1cc(Cl)c2ccccc2c1O)C(C)C (configuration not stated) | 93.6* | -5.5 | 0.3 | 2.4 | · | 0.1
COc1ccc(CN2C(=O)CSCCC2(C)c2nnnn2-c2c(C)cccc2C)cc1 (configuration not stated) | · | 3.2 | · | · | · | ·
COc1ccc(-n2c(=O)c3c4c(sc3n3c(=S)[nH]nc23)COC(C(C)C)C4)cc1 (configuration not stated) | 97.3* | 5.2 | -0.1 | -8.0 | -49.6 | -6.7
O=C(CSCC(=O)N1CCCCC1)Nc1nc(-c2cccs2)cs1 | 96.0* | 3.2 | 0.0 | -0.7 | 17.3 | -1.5
Cc1ccccc1N1CC2=C(C1=O)C(c1ccccc1)NC(=O)N2C (configuration not stated) | -3.3 | -7.7 | -0.1 | -0.3 | 13.9 | -1.3
COc1cc(/C=C2\NC(=S)NC2=O)ccc1OCc1cccc(C(=O)O)c1 | -1.8 | 30.5 | 0.2 | 0.6 | -4.7 | -6.6
Cc1ccc(CCNc2ccc3ccccc3c2)cn1 | 98.8* | 0.5 | 0.0 | -11.6 | · | 10.6
